PAFAH2 inh: inhibitors of human PAFAH2. Q99487. recombinant PAFAH2, FP-rhodamine activity probe, fluorescence polarization. inhibition, % at 3.39 µM. hit rate 0.99% among 340,000;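 active = inhibition above the mean over all tested compounds plus 3 SD, cut at about 30% in these data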;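 note: inhibitors block probe labeling of enzyme so polarization drops; 0% = enzyme with DMSO and 100% = wells lacking PAFAH2 protein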
pPAFAH inh: inhibitors of human plasma PAF acetylhydrolase (pPAFAH); recombinant pPAFAH, FP-rhodamine probe fluorescence polarization; inhibition, % at 3.39 µM; hit rate 1.5% among 330,000; AID 463082;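 active = inhibition above the mean inhibition across the screen plus 3 SD, cut at about 25% in these data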;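 note: inhibitors block binding of the rhodamine activity-based probe so polarization drops; 0% = enzyme with DMSO and 100% = wells lacking pPAFAH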
PME-1 primary: PME-1 (human) inhibition; recombinant PME-1, FP-Rh probe fluorescence polarization; inhibition, % at 5.9 µM; hit rate 0.53% among 320,000; AID 2130;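 active = inhibition above the campaign mean of all compounds plus 3 SD, cut at about 26% in these data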;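 note: competitive labeling of PME-1 active site by serine hydrolase directed probe; 0% = PME-1 with DMSO and 100% = wells lacking PME-1 enzyme; inhibitors block probe labeling so polarization falls and inhibition rises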
Target sequence (Q9Y570 whole entry, looked up): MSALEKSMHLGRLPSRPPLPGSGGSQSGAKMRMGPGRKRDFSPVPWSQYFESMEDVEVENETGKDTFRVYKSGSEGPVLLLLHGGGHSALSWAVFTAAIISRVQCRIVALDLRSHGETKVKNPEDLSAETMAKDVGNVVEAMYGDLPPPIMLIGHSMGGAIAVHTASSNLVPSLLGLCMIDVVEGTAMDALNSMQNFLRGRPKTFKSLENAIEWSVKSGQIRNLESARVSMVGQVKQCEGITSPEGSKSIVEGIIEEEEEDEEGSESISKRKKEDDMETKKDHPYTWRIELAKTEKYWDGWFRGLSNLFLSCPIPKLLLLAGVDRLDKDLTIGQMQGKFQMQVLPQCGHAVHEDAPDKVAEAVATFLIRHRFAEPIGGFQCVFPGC
Fam108B inh: counter-screen for RBBP9 inhibitors: inhibitors of mouse Fam108B; recombinant Fam108B, FP-Rh probe fluorescence polarization; inhibition, % at 9.51 µM; hit rate 0.33% among 300,000;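 active = inhibition above the screen mean inhibition plus 3 SD, computed separately per campaign, cut at about 18% in these data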;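 note: inhibitors lower polarization as less probe binds the enzyme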
PAFAH1B2 inh: blocks human PAF acetylhydrolase 1b catalytic subunit 2; P68402; recombinant PAFAH1B2, FP-rhodamine activity probe, fluorescence polarization; inhibition, % at 3.39 µM; hit rate 1.2% among 340,000; AID 492953;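 active = inhibition above the mean of all tested compounds plus 3 SD, cut at about 24% in these data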;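 note: 0% = enzyme with DMSO and 100% = wells lacking PAFAH1B2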
PAFAH1B3 FP inh: inhibitors of human PAFAH1B3; AID 492972; Q15102; inhibition, % at 3.39 µM; recombinant PAFAH1B3, FP-rhodamine probe, fluorescence polarization; hit rate 0.28% among 340,000;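 active = inhibition above the screen-wide average of all tested compounds plus 3 SD, cut at about 25% in these data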;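 note: 0% = enzyme with DMSO only and 100% = wells lacking PAFAH1B3 protein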
Target sequence (Q15102 whole entry, looked up): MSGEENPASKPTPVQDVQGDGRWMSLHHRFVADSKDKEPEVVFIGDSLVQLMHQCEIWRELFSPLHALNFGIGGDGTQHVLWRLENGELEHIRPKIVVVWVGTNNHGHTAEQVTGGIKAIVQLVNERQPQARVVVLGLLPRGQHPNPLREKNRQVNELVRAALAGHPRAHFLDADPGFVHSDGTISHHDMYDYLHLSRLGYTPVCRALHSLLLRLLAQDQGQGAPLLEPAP
* = called active by the depositor; . = not tested or not shown; ! = not active in a repeat. Hits are enriched below; roughly 2.9% of the tested compounds scored in any of these assays.

SMILES	PAFAH2 inh	pPAFAH inh	PME-1 primary	Fam108B inh	PAFAH1B2 inh	PAFAH1B3 FP inh
COc1ccc(-c2nc(SCC(=O)NC3CCCC3)c(-c3ccc(OC)cc3)[nH]2)cc1	0.8	3.7	17.8	2.5	1.9	11.4
Cc1ccc(SC2=C(N(C)C)C(=O)c3ccccc3C2=O)cc1	18.9	.	.	.	24.5*	34.2*
CCCSc1nnc(NC(=O)CSc2sc3c(O)cc(=O)[nH]c3c2C#N)s1	37.5*	42.8*	-24.7	5.7	15.9	14.7
O=C(Nc1cc(S(=O)(=O)N2CCCCC2)ccc1O)c1ccccc1NS(=O)(=O)c1ccc(F)c(F)c1	47.8*	34.0*	-5.3	-0.3	42.9*	-10.2
CCC(C)(C)n1nnnc1C(c1cc2cc(OC)c(OC)cc2[nH]c1=O)N1CCc2ccccc21 (stereo not drawn)	-2.6	3.0	0.6	3.0	-1.6	-2.2
O=[N+]([O-])c1cc(Cl)c2cccnc2c1O	4.8	6.8	-0.6	6.3	-5.3	8.2
Oc1[nH]c2ccccc2c1C=Nc1ccc2c(c1)OCO2	4.7	5.7	30.9*	2.4	3.4	5.5
CCCCCn1c(NC(=O)c2ccco2)c(S(=O)(=O)c2ccc(C)cc2)c2nc3ccccc3nc21	42.5*	11.3	1.9	-3.3	29.9*	57.4*
O=C(NCc1ccc(F)cc1)C(c1ccccc1)N(C(=O)c1csnn1)C1CCCC1 (stereo not drawn)	-6.8	7.3	7.1	1.1	2.9	-1.8
COc1ccc(C(=O)OCC(=O)Nc2ncc([N+](=O)[O-])s2)cc1OC	40.2*	24.5	-7.7	.	9.4	30.4*
CCOC(=O)Cc1csc(NC(=O)c2sc3nc4cc(C)ccc4cc3c2N)n1	6.0	24.1	45.7*	3.5	3.4	4.1
CCOc1ccc(-n2cc(-c3ccccc3)c3c(SC(C)C(=O)OC)ncnc32)cc1 (stereo not drawn)	-2.7	30.3*	-3.0	-4.0	-1.4	-0.6
CCN(c1ccccc1)S(=O)(=O)c1ccc(Cl)c(C(=O)OCC(=O)NC(=O)C(C)C)c1	3.1	-4.2	25.4	0.3	19.5	1.9
CCOc1cc(NS(=O)(=O)c2ccccc2)c(OCC)cc1NC(=O)c1ccco1	8.8	31.1*	6.0	1.2	2.4	6.6
Cc1ccc(C(=O)NC(=S)N2CC(C)OC(C)C2)cc1[N+](=O)[O-] (stereo not drawn)	-5.0	3.5	-0.6	0.5	-0.3	5.1
CC(C)c1ccc(/C=C2\Oc3c(ccc(O)c3CN3CCN(C)CC3)C2=O)cc1	75.7*	14.3	-31.5	6.7	25.2*	8.2
O=C(c1ccccc1)c1c(O)nc(-c2ccccc2)n(-c2ccccc2)c1=O	-7.9	-5.4	-4.1	-4.0	4.0	7.9
O=C(c1coc(=O)c(Br)c1)N1CCC(C(O)(c2ccccc2)c2ccccc2)CC1	2.5	4.8	0.6	-1.7	4.4	5.7
Cc1ccc(S(=O)(=O)Nc2ccc(S(=O)(=O)NCC3CCCO3)cc2)cc1 (stereo not drawn)	1.2	2.9	-4.7	-4.8	42.9*	1.5
Cc1cc(C(=O)COc2ccccc2C(N)=O)c(C)n1C	-5.0	-4.0	1.2	-4.4	0.2	8.5
COc1ccc(Cl)cc1NC(=O)CN(C)C(=O)CCSc1ccc(C)cc1	6.7	-1.8	-0.3	.	26.4*	6.3
CCN1CCN(c2ccc(S(=O)(=O)N3CCCCC3)cc2NC(=O)/C=C/c2cc(OC)ccc2OC)CC1	-0.5	26.2*	4.5	-3.5	-7.3	-1.7
O=C1C(=Cc2ccco2)C(=O)c2ccccc21	6.7	28.2*	2.9	7.0	4.2	8.2
CCN(CC)S(=O)(=O)c1ccc(OC)c(NC(=O)c2cc([N+](=O)[O-])ccc2Cl)c1	0.2	2.6	2.1	0.0	3.7	-7.5
CC(=C/c1ccc(C(C)C)cc1)/C=N/NC(=O)c1ccncc1	0.6	6.7	-5.4	0.0	7.4	-5.7
SMILES	PAFAH2 inh	pPAFAH inh	PME-1 primary	Fam108B inh	PAFAH1B2 inh	PAFAH1B3 FP inh
CN1/C(=C\C(=O)COC(=O)c2ccc(O)c(O)c2)C(C)(C)c2ccccc21	.	32.4*	-20.8	-11.3	.	.
OCCN1CCN(c2ncnc3c2c(-c2ccccc2)cn3-c2ccc(F)cc2)CC1	-4.8	25.1*	3.0	1.3	-1.2	4.3
CC(C)(C)SCCNC(=O)CSCc1ccc([N+](=O)[O-])cc1	-1.4	7.6	4.0	0.9	6.6	0.4
COCCNC(=O)Cc1c(C)c2c(cc(C)c3c(C)coc32)oc1=O	3.6	2.9	1.9	-6.2	4.0	3.6
CCN1c2ccc(S(=O)(=O)N3CCOCC3)cc2N(Cc2ccc(OC)cc2)C1C (stereo not drawn)	-1.7	-1.1	-2.7	-6.5	-7.2	-1.1
COc1ccc(NC(=O)Nc2cccc3c2O[C@H](CN(C)C(=O)Nc2ccc(C(F)(F)F)cc2)[C@@H](C)CN([C@H](C)CO)C3=O)cc1	-7.8	-2.1	.	.	68.4*	2.7
Cc1[nH]c2ccccc2c1/C=C/c1nc2ccccc2c(=O)n1CCO	7.3	17.4	70.2*	12.4	4.5	9.5
Cc1cc([N+](=O)[O-])cc(/C=N/n2c(C)nc3ccccc3c2=O)c1O	11.3	10.8	-6.2	-2.2	1.7	12.7
C/C=C/c1ccc(OCCOc2cc(C=O)ccc2OC)c(OC)c1	4.7	27.7*	3.4	1.2	8.2	-2.9
CCN(CC)C1=CC2=CC(=C(C#N)C#N)CCC2CC1 (stereo not drawn)	6.0	8.1	7.3	-0.5	-5.7	12.5
COc1ccc(C(=O)NCc2ccccc2CN2CCCC2)cc1S(=O)(=O)Nc1ccc(C)cc1	2.5	25.1*	1.4	.	7.6	2.3
CCC1=Nc2cc(C(=O)NCCCOC(C)C)ccc2Sc2ccccc21	-3.1	7.6	-6.7	-5.1	-3.3	6.4
CCc1ccccc1NC(=O)CSc1ccsc1[N+](=O)[O-]	6.7	25.2*	2.3	7.6	0.6	2.4
CC(C)(C)OC(=O)N1Cc2ccccc2C[C@H]1C(=O)NCC(=O)Nc1ccc2c(c1)OCCO2	-1.1	8.8	0.5	4.0	4.9	2.3
COCCNC(=O)CCc1ccc(S(=O)(=O)Nc2ccc(C)cc2)cc1	1.0	24.8*	6.4	2.0	11.7	-3.8
COc1ccc(NS(=O)(=O)c2ccc(O)c(C(=O)OCC(=O)Nc3ccc4c(c3)OCCO4)c2)cc1	10.3	32.1*	-0.8	1.1	10.4	2.5
CS(=O)(=O)c1ccc2c(c1)sc1nc(=O)c(/C=C3/C=CC(=O)C(O)=C3)c(N)n12	58.5*	20.5	-13.6	-0.9	53.4*	28.3*
Cc1ccccc1-c1cc2nc(-c3ccc([N+](=O)[O-])cc3)cc(=O)n2[nH]1	9.6	1.6	-1.0	-0.1	4.1	9.9
CCc1cc(SC#N)ccc1N	-0.3	-2.2	-5.1	1.4	0.4	9.9
Oc1c(I)cc(Cl)c2cccnc12	-0.9	31.0*	-1.5	1.8	10.9	15.6
COc1ccc(C(=O)O)cc1S(=O)(=O)Nc1ccc(C)cc1	-6.6	3.7	6.5	0.1	13.3	0.9
Oc1ccc(N=Nc2ccc3c(c2)OCCO3)c2cccnc12	0.1	32.9*	-0.2	1.1	-0.3	6.0
CC1CCC2(CC1)SCC(=O)N2c1ccc(F)cc1 (stereo not drawn)	-2.8	3.1	5.7	4.7	24.6*	-1.7
Nc1nn(-c2ccccc2)c(N)c1N=Nc1ccccc1F	6.2	7.5	6.9	4.2	1.9	9.0
O=c1oc(-c2ccc(O)c(O)c2)cc2cccc(O)c12	17.4	25.1*	.	.	-0.7	2.2
O=C(O)c1ccc(-n2nnnc2SCc2ccccc2Br)cc1	1.4	1.1	4.3	2.9	27.4*	4.6

Bioassay records from PubChem BioAssay.
